# Experimental data: PubChem BioAssay (NCATS)
# Several values for one entry are separate records, joined by “and”; a condition that tells them apart may be missing. Equal entries are not always repeated. Records with an inconclusive call do not appear. More than one record can exist for a structure, and the calls need not agree. Activity calls are given as the source filed them. Unless noted, the call rests on the fitted dose curve; in most records, active means well fitted curve in either direction with a large enough effect (not every such curve was filed as active); inconclusive means small, poorly fitted or top-dose-only effect, or another doubt; inactive means flat fitted curve, though single readings scatter.
# Experiments:
# [1] = AP1 Signaling Pathway (AID 357); details: ME-180 AP-1-bla reporter, EGF-induced, beta-lactamase ratio, 5 h;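 further: ME-180 reporter cells stimulated with EGF at its EC50 level; on the % scale 0 is the no-effect control and ±100 the full control effect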
# Summary of the method: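 First, ME-180 AP-1-bla cells were cultured overnight at 37 °C in low-serum Opti-MEM. Next, titrated compounds with EC50 EGF were incubated 5 hours. Finally, CCF4 was added for 2.5 hours and the 460/530 nm ratio recorded.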
# [2] = target: Cytochrome P450 1A2 (Homo sapiens) (UniProt P05177); test: p450-cyp1a2 (AID 410; calls by dose curve; further: potency means the concentration at half of the fitted maximal effect;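 on activity change, negative = inhibition: -100% = full effect of reference inhibitor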); details: recombinant CYP1A2, luciferin-ME demethylation, luminescence; series mostly up to 57 µM
# Chain of Cytochrome P450 1A2 (Homo sapiens) (P05177 whole entry, looked up): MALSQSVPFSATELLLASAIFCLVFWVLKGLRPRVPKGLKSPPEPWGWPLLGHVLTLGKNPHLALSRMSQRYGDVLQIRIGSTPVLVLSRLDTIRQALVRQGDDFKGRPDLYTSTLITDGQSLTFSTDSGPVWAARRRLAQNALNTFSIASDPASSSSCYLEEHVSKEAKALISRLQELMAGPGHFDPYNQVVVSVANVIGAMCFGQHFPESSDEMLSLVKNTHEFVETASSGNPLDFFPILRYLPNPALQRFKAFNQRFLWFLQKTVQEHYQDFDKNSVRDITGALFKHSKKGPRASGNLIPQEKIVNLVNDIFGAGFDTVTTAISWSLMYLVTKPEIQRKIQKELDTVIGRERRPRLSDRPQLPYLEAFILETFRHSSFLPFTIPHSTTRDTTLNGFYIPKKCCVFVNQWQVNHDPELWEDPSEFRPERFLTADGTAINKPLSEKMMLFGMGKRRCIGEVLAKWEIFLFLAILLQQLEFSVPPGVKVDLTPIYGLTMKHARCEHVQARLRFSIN
# Summary of the method: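 O-Demethylation of luciferin 6' methyl ether by human CYP1A2 is monitored as luciferase luminescence. Substrate sits at Km (100uM); enzyme is 20nM. Values are scaled to 57 uM furafylline as maximal inhibition.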
# [3] = NFAT Signaling Pathway (AID 444); details: Jurkat NFAT-bla M1, carbachol, beta-lactamase ratio, 5 h;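 further: carbachol stimulus at about its EC50 of 1 µM final; on the % scale 0 is the no-effect control and ±100 the full control effect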
# Summary of the method: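 Jurkat cells carrying an NFAT-driven β-lactamase reporter and co-transfected muscarinic M1 receptor were treated with compound plus carbachol (1 uM final, an EC50 level) for 5 h at 37 °C. CCF4 loading followed for 1 h at RT; 460/530 nm ratio gave %activity.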
# [4] = Stat Signaling Pathway (AID 446); details: ME-180 (cervical carcinoma) SIE beta-lactamase reporter, IL-6 stimulated, 5 h;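 further: ME-180 cervical cancer cells given 40 pM IL-6 alongside compound; SIE-controlled beta-lactamase reporter measured as 460/530 nm FRET emission ratio; on the % scale 0 is the no-effect control and ±100 the full control effect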
# Summary of the method: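 Compound effects on IL-6-induced STAT reporter activity were measured in ME-180 cells. After overnight culture, cells were co-treated with 40 pM IL-6 for 5 hrs before beta-lactamase substrate loading at room temperature.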
# [5] = Cell Viability - BJ (AID 421; calls by dose curve;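 further: potency means the concentration at half of the fitted maximal effect; cells exposed to compound for 40 hours at 37 °C before readout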); details: BJ fibroblast viability, qHTS
# Summary of the method: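 Luminescent ATP signal (CellTiter-Glo, 20 min at room temperature) served as the read-out of viable BJ cells after 40 hours of compound treatment. Responses were scaled between DMSO and 100 uM tamoxifen, and AC50 values were obtained by Hill modeling.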
# [6] = Cell Viability - Jurkat (AID 426;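 active means dose-dependent loss of cell ATP signal giving a full or clear fitted curve, ranked by lower potency value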;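 further: potency means the concentration at half of the fitted maximal effect; cells exposed to compound for 40 hours at 37 °C before ATP read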); details: qHTS
# Summary of the method: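 Cells of the human T-cell leukemia line Jurkat (E6-1) are seeded at 5000 per well, treated with compound across a concentration range for 40 hours at 37 °C, then lysed with CellTiter-Glo; luminescence reports ATP.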
# [7] = Cell Viability - Hek293 (AID 427;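 active means compounds whose dose-response curve shows a full or clear partial loss of cell viability, called from curve shape rather than a numeric limit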;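 further: potency means the concentration at half of the fitted maximal effect; cells exposed to compound for 40 hours at 37 °C before reading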); details: qHTS
# Summary of the method: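 Luminescent ATP read-out (CellTiter-Glo, 20 min RT) after 40 hr compound exposure at 37 °C in complete medium. Signal normalized to DMSO (basal) and 100 uM tamoxifen (100% inhibition); concentration-response fitted with the standard Hill equation to give AC50.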
# [8] = Cell Viability - HepG2 (AID 433; calls by dose curve;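 further: potency means the concentration at half of the fitted maximal effect; potency for ATP loss meaning cytotoxicity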); details: qHTS
# Summary of the method: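 In this qHTS format, a 40 h, 37 °C compound incubation of HepG2 cells in complete medium precedes a 20 min CellTiter-Glo step at room temperature. Tamoxifen and doxorubicin serve as positive controls; Hill-equation fits yield AC50.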
# [9] = Cell Viability - MRC5 (AID 434; calls by dose curve;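 further: potency means the concentration at half of the fitted maximal effect; potency reflects cytotoxicity seen as loss of intracellular ATP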); details: MRC5 lung fibroblast viability, qHTS
# Summary of the method: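 Decrease in intracellular ATP, quantified by luciferase light output, reflects compound toxicity toward MRC5 cells exposed for 40 hr in complete culture medium. Concentration-response curves, scaled between DMSO and 100 uM tamoxifen, gave AC50 values.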
# [10] = Cell Viability - SK-N-SH (AID 435; calls by dose curve;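 further: potency means the concentration at half of the fitted maximal effect; compound exposure lasted 40 h at 37 °C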); details: SK-N-SH neuroblastoma cell viability qHTS
# Summary of the method: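 Human neuroblastoma line, 40 h exposure at 37 °C, ATP quantified via luciferase luminescence; DMSO and 100 uM tamoxifen define 0 and 100% inhibition for AC50 fitting.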
structure (smiles),measurement,setting,value
NCCc1c[nH]c2ccc(O)cc12,"activity change, negative = inhibition",[1]; at 17.2 µM (top of the series),7.63% (inactive)
same,"activity change, negative = inhibition",[1]; at 38 µM (top of the series),7.62% (inactive)
same,Potency,[2],7.94 µM (active) and 2 µM (active)
same,"activity change, negative = inhibition",[3]; at 17.2 µM (top of the series),-8.4% (inactive)
same,"activity change, negative = inhibition",[3]; at 38 µM (top of the series),4.18% (inactive)
same,"activity, negative = inhibition",[4]; at 17.2 µM (top of the series),-0.625% (inactive)
same,"activity, negative = inhibition",[4]; at 38 µM (top of the series),-13.2% (inactive)
NCc1cc(=O)[nH]o1,"activity change, negative = inhibition",[1]; at 38 µM (top of the series),1.2% (inactive)
same,Potency,[2],inactive
same,"activity change, negative = inhibition",[3]; at 38 µM (top of the series),7.89% (inactive)
same,"activity, negative = inhibition",[4]; at 38 µM (top of the series),-1.4% (inactive)
CCCCc1ccc(C(=O)O)nc1,"activity change, negative = inhibition",[1]; at 17.2 µM (top of the series),-4.11% (inactive)
same,"activity change, negative = inhibition",[1]; at 38 µM (top of the series),-6.7% (inactive)
same,Potency,[2],31.6 µM (active) and inactive
same,"activity change, negative = inhibition",[3]; at 17.2 µM (top of the series),-0.081% (inactive)
same,"activity change, negative = inhibition",[3]; at 38 µM (top of the series),6.08% (inactive)
same,"activity, negative = inhibition",[4]; at 17.2 µM (top of the series),6.81% (inactive)
same,"activity, negative = inhibition",[4]; at 38 µM (top of the series),9.55% (inactive)
CCCN1CCO[C@@H]2c3cc(O)ccc3OC[C@H]21,"activity change, negative = inhibition",[1]; at 38 µM (top of the series),-14.2% (inactive) and 2.45% (inactive)
same,"activity change, negative = inhibition",[3]; at 38 µM (top of the series),8.87% (inactive) and 8.95% (inactive)
same,"activity, negative = inhibition",[4]; at 38 µM (top of the series),12% (inactive) and -17.6% (inactive)
O=C(O)CC[N+](=O)[O-],"activity change, negative = inhibition",[1]; at 38 µM (top of the series),-8.61% (inactive)
same,Potency,[2],inactive
same,"activity change, negative = inhibition",[3]; at 38 µM (top of the series),10% (inactive)
same,"activity, negative = inhibition",[4]; at 38 µM (top of the series),1.14% (inactive)
CNCCc1ccc(O)c(O)c1,"activity change, negative = inhibition",[1]; at 38 µM (top of the series),-12.9% (inactive)
same,"activity change, negative = inhibition",[3]; at 38 µM (top of the series),4.43% (inactive)
same,"activity, negative = inhibition",[4]; at 38 µM (top of the series),-23.7% (inactive)
CCCN1CCC[C@H](c2cccc(O)c2)C1,"activity change, negative = inhibition",[1]; at 38 µM (top of the series),-0.74% (inactive) and -8.16% (inactive)
same,Potency,[2],inactive
same,"activity change, negative = inhibition",[3]; at 38 µM (top of the series),-6.4% (inactive) and -13.2% (inactive)
same,"activity, negative = inhibition",[4]; at 38 µM (top of the series),0.0297% (inactive) and 5.34% (inactive)
CC1=NN=C(c2ccc(N)cc2)c2cc3c(cc2C1)OCO3,"activity change, negative = inhibition",[1]; at 38 µM (top of the series),-19.4% (inactive)
same,Potency,[2],31.6 µM (active)
same,"activity change, negative = inhibition",[3]; at 38 µM (top of the series),7.54% (inactive)
Cc1nccc2c1[nH]c1ccccc12,"activity change, negative = inhibition",[1]; at 17.2 µM (top of the series),-6.36% (inactive)
same,"activity change, negative = inhibition",[1]; at 38 µM (top of the series),-14.9% (inactive)
same,Potency,[2],3.98 µM (active) and 1.26 µM (active) and 631 nM (active)
same,"activity change, negative = inhibition",[3]; at 17.2 µM (top of the series),-12.1% (inactive)
same,"activity change, negative = inhibition",[3]; at 38 µM (top of the series),-12.6% (inactive)
same,"activity, negative = inhibition",[4]; at 17.2 µM (top of the series),1.58% (inactive)
same,"activity, negative = inhibition",[4]; at 38 µM (top of the series),11% (inactive)
COc1ccc2c(c[n+](C)c3c4cc5c(cc4ccc23)OCO5)c1OC,"activity change, negative = inhibition",[1]; at 38 µM (top of the series),1.37% (inactive)
same,Potency,[2],10 µM (active)
CC(C)Oc1cccnc1N(C)C1CCN(Cc2ccccc2)CC1,"activity change, negative = inhibition",[1]; at 38 µM (top of the series),2.27% (inactive)
same,Potency,[2],inactive
CC[C@@H]1C(=O)OC[C@@H]1Cc1cncn1C,"activity change, negative = inhibition",[1]; at 17.2 µM (top of the series),-3.08% (inactive) and 5.87% (inactive)
same,"activity change, negative = inhibition",[3]; at 17.2 µM (top of the series),75.4% [activator] (active)
same,"activity, negative = inhibition",[4]; at 17.2 µM (top of the series),1.99% (inactive) and 5.87% (inactive)
O=C(O)Cc1cnc[nH]1,"activity change, negative = inhibition",[1]; at 38 µM (top of the series),10.5% (inactive)
same,Potency,[2],inactive
same,"activity change, negative = inhibition",[3]; at 38 µM (top of the series),-2.43% (inactive)
same,"activity, negative = inhibition",[4]; at 38 µM (top of the series),-3.06% (inactive)
C[C@@H]1O[C@H](C[N+](C)(C)C)C[C@H]1O,"activity change, negative = inhibition",[1]; at 38 µM (top of the series),15.5% (inactive)
O=C1CCCN1CC#CCN1CCCC1,"activity change, negative = inhibition",[1]; at 38 µM (top of the series),8.1% (inactive)
same,Potency,[2],inactive
same,"activity, negative = inhibition",[4]; at 38 µM (top of the series),-7.65% (inactive)
CNCCc1c[nH]c2ccc(O)cc12,"activity change, negative = inhibition",[1]; at 38 µM (top of the series),7.75% (inactive)
same,Potency,[2],inactive
same,"activity change, negative = inhibition",[3]; at 38 µM (top of the series),12.8% (inactive)
same,"activity, negative = inhibition",[4]; at 38 µM (top of the series),-2.52% (inactive)
c1ccc(CCCN2CCN(CCOC(c3ccccc3)c3ccccc3)CC2)cc1,"activity change, negative = inhibition",[1]; at 38 µM (top of the series),-23% (inactive)
same,"activity change, negative = inhibition",[3]; at 38 µM (top of the series),-82.7% (active)
same,"activity, negative = inhibition",[4]; at 38 µM (top of the series),-17.9% (inactive)
CN[C@@H]1C[C@@H](c2ccc(Cl)c(Cl)c2)c2ccccc21,"activity change, negative = inhibition",[1]; at 38 µM (top of the series),23.3% (inactive)
same,"activity change, negative = inhibition",[3]; at 38 µM (top of the series),-14.3% (inactive)
CC(=O)OCC1=C(C(=O)O)N2C(=O)[C@@H](N)[C@@H]2SC1,"activity change, negative = inhibition",[1]; at 17.2 µM (top of the series),2.29% (inactive)
same,Potency,[2],inactive
same,"activity change, negative = inhibition",[3]; at 17.2 µM (top of the series),-6.12% (inactive)
same,"activity, negative = inhibition",[4]; at 17.2 µM (top of the series),-1.03% (inactive)
C#CCOC(=O)C1=CCCN(C)C1,"activity change, negative = inhibition",[1]; at 38 µM (top of the series),16.6% (inactive)
same,"activity change, negative = inhibition",[3]; at 38 µM (top of the series),44.2% [activator] (active)
same,"activity, negative = inhibition",[4]; at 38 µM (top of the series),14.7% (inactive)
NCCc1c[nH]c2ccccc12,"activity change, negative = inhibition",[1]; at 38 µM (top of the series),-5.53% (inactive)
same,Potency,[2],3.16 µM (active)
same,"activity change, negative = inhibition",[3]; at 38 µM (top of the series),-3.55% (inactive)
same,"activity, negative = inhibition",[4]; at 38 µM (top of the series),-11.1% (inactive)
Cn1cnc(CCN)c1,"activity change, negative = inhibition",[1]; at 38 µM (top of the series),7.44% (inactive)
same,Potency,[2],inactive
same,"activity change, negative = inhibition",[3]; at 38 µM (top of the series),6.43% (inactive)
same,"activity, negative = inhibition",[4]; at 38 µM (top of the series),0.0099% (inactive)
Clc1cnc(Oc2ccc(Oc3ncc(Cl)cc3Cl)cc2)c(Cl)c1,"activity change, negative = inhibition",[1]; at 38 µM (top of the series),8.39% (inactive)
same,Potency,[2],inactive
same,"activity, negative = inhibition",[4]; at 38 µM (top of the series),1.75% (inactive)
COC(=O)[C@@H](N)CCCN=C(N)N[N+](=O)[O-],Potency,[2],inactive
CCCCCCCCc1ccc(O)cc1,Potency,[5],> 92 µM (inactive)
same,Potency,[6],> 92 µM (inactive)
same,Potency,[7],> 92 µM (inactive)
same,Potency,[8],> 92 µM (inactive)
same,Potency,[9],> 92 µM (inactive)
same,Potency,[10],> 92 µM (inactive)
CN(C)NC(=O)CCC(=O)O,Potency,[5],> 92 µM (inactive)
same,Potency,[6],> 92 µM (inactive)
same,Potency,[7],> 92 µM (inactive)
same,Potency,[8],> 92 µM (inactive)
same,Potency,[9],> 92 µM (inactive)
same,Potency,[10],> 92 µM (inactive)
